# Compounds with a hit are over-represented: about 1.2% of the library has one in this group of screens.
# Avidin bead fluor – avidin bead compound fluorescence profile; 220,000 compounds, 0.38% hits; Avidin beads, compound fluorescence 488/530 nm, flow cytometry; stronger effect = higher value; fluorescence (KMESF) at 10 µM; in the data active means fluorescence above about 47
# GSH fluor – compound fluoresces at 488/530 nm on GSH beads; AID 1776; GSH beads flow cytometry, compound fluorescence 488/530 nm; stronger effect = higher value; 190,000 compounds, 0.25% hits; fluorescence (KMESF) at 10 µM; in the data active means fluorescence above about 89;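 further: glutathione beads carrying GST-tagged Bcl family fusion proteins plus one bare bead set; values are compound well signal with DMSO vehicle wells as background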
# RGS7-Gao reg – regulators of human RGS7-Galphao interaction; AID 1439; 220,000 compounds, 0.35% hits; P09471; Multiplexed bead flow cytometry, RGS7-Galphao binding; actives lie on both sides; binding response (% of control), % at 10 µM; in the data active means binding response below about 49% or above about 150%; inconclusive means no clear call, values can overlap the other calls; inactive means in between;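 further: fluorescent Galphao held in activated GDP-AlF4 state binding bead-coupled RGS7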
# Target sequence (P09471 whole entry, looked up): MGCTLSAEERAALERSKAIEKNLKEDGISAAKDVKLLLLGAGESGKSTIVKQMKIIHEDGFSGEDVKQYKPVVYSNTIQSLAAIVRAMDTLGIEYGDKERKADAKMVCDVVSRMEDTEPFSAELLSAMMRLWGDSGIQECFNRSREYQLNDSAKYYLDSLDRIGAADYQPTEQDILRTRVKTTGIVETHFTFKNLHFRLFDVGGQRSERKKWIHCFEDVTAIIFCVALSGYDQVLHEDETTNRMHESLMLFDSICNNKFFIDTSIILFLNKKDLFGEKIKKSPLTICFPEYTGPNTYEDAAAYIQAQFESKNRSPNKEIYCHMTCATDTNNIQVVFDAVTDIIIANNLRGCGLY
# RGS4-Gao reg – human RGS4-Galphao interaction regulation; P09471; Multiplexed bead flow cytometry, RGS4-Galphao binding; actives lie on both sides; binding response (% of control), % at 10 µM; 220,000 compounds, 0.33% hits; in the data active means binding response below about 49% or above about 150%; inactive means in between;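 further: fluorescent Galphao activated with aluminum fluoride binding bead-coupled RGS4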
# RGS16-Gao – modulates binding between human RGS16 and Galphao | O15492+P09471 | bead-based flow cytometry RGS16-Galphao binding, fluorescence; actives lie on both sides | binding response (% of control), % at 10 µM | 220,000 compounds, 0.38% hits | AID 1441;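 further: Galphao activated by GDP with aluminum fluoride before binding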
# Target sequence (O15492 whole entry, looked up): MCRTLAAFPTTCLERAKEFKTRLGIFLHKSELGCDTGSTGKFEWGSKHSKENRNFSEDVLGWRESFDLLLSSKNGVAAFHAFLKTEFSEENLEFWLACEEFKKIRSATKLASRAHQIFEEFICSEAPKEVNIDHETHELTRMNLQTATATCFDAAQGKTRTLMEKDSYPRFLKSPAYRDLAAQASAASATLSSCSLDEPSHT
# Target sequence (P09471 whole entry, looked up): as the sequence (P09471 whole entry, looked up) above
# RGS8-Gao reg – human RGS8-Galphao interaction regulation | P09471 | multiplexed bead flow cytometry, RGS8-Galphao binding; actives lie on both sides | response (percent of control binding), % at 10 µM | 220,000 compounds, 0.34% hits | AID 1423; in the data active means response below about 60% or above about 140%; inactive means in between;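 further: Galphao activated as the GDP aluminium fluoride complex binding bead-coupled RGS8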
# RGS4-Gao HTS – modulates binding between human RGS4 and Galphao; RGS4–Galpha-o binding response, % at 10 µM; 1,600 compounds, 99% hits; shares compounds with RGS16-Gao; multiplexed bead flow cytometry, RGS–Galpha-o binding; AID 1504;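 further: fluorescently labeled Galpha-o bound to GDP with aluminium fluoride binding biotinylated RGS beads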
# Biotin-avidin – interferes with biotinylated probe binding to avidin beads. 1,700 tested, under 10 active. streptavidin beads, fluorescein-biotin binding, flow cytometry. shares compounds with RGS16-Gao. inhibition, % at 10 µM;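 active means inhibition above 50%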;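 further: median green fluorescence of gated singlet beads compared with DMSO control wells; 0% = DMSO wells and 100% = complete loss of bead fluorescence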
# RGS8-Gao single – confirmation of regulators of human RGS8-Galphao interaction | shares compounds with RGS16-Gao | bead-based flow cytometry RGS8-Galphao binding, fluorescence; actives lie on both sides | binding response (% of control), % at 10 µM | 1,700 compounds, 3% hits | AID 1836; in the data active means binding response below about 72% or above about 130%; inactive means in between;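 further: Galphao activated as GDP AlF4 complex before binding bead RGS8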
# RGS7-Gao confirm – confirmation of regulators of human RGS7-Galphao interaction; AID 1837; 1,700 compounds, 7.8% hits; shares compounds with RGS16-Gao; response (percent of control binding), % at 10 µM; bead-based flow cytometry RGS7-Galphao binding; actives lie on both sides; in the data active means response below about 75% or above about 130%; inactive means in between;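 further: fluorescent Galphao activated with GDP and aluminum fluoride binding bead-coupled RGS7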
# RGS16-Gao conf – confirmation of regulators of human RGS16-Galphao interaction. 1,700 compounds, 4% hits. response (% of control binding), % at 10 µM. shares compounds with RGS16-Gao. bead-based flow cytometry, RGS16-Galphao binding; actives lie on both sides; in the data active means response below about 74% or above about 130%; inactive means in between;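 further: Galphao activated as the GDP aluminium fluoride complex binding bead-coupled RGS16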
# RGS4-Gao confirm – RGS4-Galphao interaction regulation, single point confirmation; shares compounds with RGS16-Gao; RGS4-Galphao binding, multiplexed bead flow cytometry; actives lie on both sides; binding response (% of control), % at 10 µM; 1,700 compounds, 4% hits; AID 1840; in the data active means binding response below about 74% or above about 130%; inactive means in between
# RGS19-Gao conf – confirmation of regulators of human RGS19-Galphao interaction; shares compounds with RGS16-Gao; bead-based flow cytometry RGS19-Galphao binding; actives lie on both sides; response (percent of control binding), % at 10 µM; 1,700 compounds, 5% hits; AID 1841; in the data active means response below about 50% or above about 160%; inactive means in between;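 further: 100% = no compound control and 0% = blank background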
# Numbers without * were called inactive; u = inconclusive; x = no result shown; [ ] = dose if it differs, or a comment. Unless noted, how the calls were made is not given here.
SMILES,Avidin bead fluor,GSH fluor,RGS7-Gao reg,RGS4-Gao reg,RGS16-Gao,RGS8-Gao reg,Biotin-avidin,RGS8-Gao single,RGS7-Gao confirm,RGS16-Gao conf,RGS4-Gao confirm,RGS19-Gao conf,others
Nc1nc(-c2ccc(F)cc2)cc(C(F)(F)F)n1,10,11,99.3,102.3,101.9,100.7,x,x,x,x,x,x,
CSc1ccc(C2C(C#N)=C(N)Oc3c2ccc(=O)c2c(C)oc(C)c32)cc1 (stereo not drawn),93*,159*,254.3*[activator],179.6*[activator],472.6,132.2,2.0,98.6,96.0,101.2,100.2,98.1,
CCOC(=O)CCCc1c[nH]c2ccccc12,36,16,100.8,102.6,112.4,105.0,x,x,x,x,x,x,
N#CCCN/N=C(/Cc1nc2ccccc2[nH]1)c1cccc(Cl)c1,9,27,197.6*[activator],246.7*[activator],223.5*[activator],169.0*[activator],1.4,94.7,97.4,92.9,95.8,95.9,
N#Cc1nc(COc2ccc(Br)cc2)oc1NCCN1CCOCC1,7,16,132.6,140.1,121.0,143.3*[activator],2.8,98.3,101.0,99.0,97.7,95.3,RGS4-Gao HTS=140.1*
COCCNC(=S)NC(=O)CC12CC3CC(CC(C3)C1)C2,9,23,116.2,121.3,122.9,119.6,x,x,x,x,x,x,
O=C(CNCc1ccccn1)N1CCc2ccccc2C1,x,x,u,101.5,101.4,104.4,x,x,x,x,x,x,
CC(=O)/C(=N/Nc1ccccc1)Sc1nnc(C(O)c2ccccc2)n1-c1ccccc1 (stereo not drawn),8,15,96.0,99.1,17.7*,84.8,0.0,95.4,105.3,99.3,101.3,105.9,RGS4-Gao HTS=99.1*
CCCC(=O)Nc1nc2c(C)c(Cl)ccc2s1,6,x,u,94.5,95.8,97.4,x,x,x,x,x,x,
Cc1cc(C(=O)Nc2nc3c(C)cccc3s2)c(C)o1,9,16,79.3,72.3,17.5*,68.4,-1.0,101.3,101.7,101.8,103.6,96.4,RGS4-Gao HTS=72.3*
Cc1nn(C(=O)N2CCCCC2)c(C)c1CN1C(=O)c2ccccc2C1=O,x,12,x,x,x,x,0.2,102.5,104.7,102.6,102.7,66.3,
CCC(Oc1ccccc1)C(=O)N(Cc1ccccc1)c1ccccn1 (stereo not drawn),10,24,89.9,92.9,99.6,96.9,x,x,x,x,x,x,
O=C(Cc1ccc(Cl)cc1)Oc1cccc2cccnc12,6,24,82.3,78.9,22.4*,65.5,0.5,97.9,96.0,96.5,99.0,84.1,RGS4-Gao HTS=78.9*
CC1CCCC(NC(=O)COC(=O)Cc2cn3ccsc3n2)C1C (stereo not drawn),x,8,-19.5*,-58.0*,-64.1*,3.7*,-1.4,102.6,99.3,106.9,100.3,99.2,
Cc1ccn2c(CNCC3OCCc4ccccc43)c(C(=O)N3CCCCCC3)nc2c1 (stereo not drawn),18,16,106.9,102.4,101.5,100.8,x,x,x,x,x,x,
CCOC(=O)CC(=O)CSCC(=O)Nc1ccc(C)cc1,4,19,42.8*,47.3*,35.7,57.3*,-0.3,105.3,106.7,104.6,106.5,102.5,
CCC(=O)NC1=C(NC(C)c2ccccc2)C(=O)c2ccccc2C1=O (stereo not drawn),4,26,106.8,108.8,104.0,106.8,x,x,x,x,x,x,
Cc1ccc(S(=O)(=O)NCCC(=O)NCc2ccco2)cc1,11,22,91.9,92.2,92.8,92.5,x,x,x,x,x,x,
CCNc1ccc(S(=O)(=O)N(C)C)cc1NCC(=O)Nc1ccc(F)c(Cl)c1,8,7,100.5,105.7,24.5*,82.9,-0.2,107.0,105.3,112.0,104.7,112.3,RGS4-Gao HTS=105.7*
CC1CCC2(CC1)NC(=S)N(c1ccccc1)N2 (stereo not drawn),125*,10,170.6*[activator],139.5,104.8,101.7,-0.5,94.2,94.3,92.5,95.1,98.2,RGS4-Gao HTS=139.5*
COc1ccccc1/C=C(/NC(=O)c1ccc(Cl)cc1Cl)C(=O)O,6,22,100.8,97.3,98.9,96.1,x,x,x,x,x,x,
Cc1cc(-c2csc(N)n2)c(C)n1-c1ccc(Cl)c(Cl)c1,6,9,105.6,98.6,80.5,102.1,x,x,x,x,x,x,
COc1cc2c(-c3ccc(O)cc3)nc3c(c(C)nn3-c3ccccc3)c2cc1OC,8,5,89.3,199.5*[activator],468.3,100.3,1.4,99.7,95.8,97.5,98.4,101.6,
C=CCN1C2CCCC1CC(NC(=S)Nc1ccc(Cl)cc1)C2 (stereo not drawn),10,16,101,101,109,106,x,x,x,x,x,x,
O=S1(=O)[C@H]2C[C@@H]3C=C[C@]2(CN1Cc1ccc(C(F)(F)F)cc1)O3,12,x,u,98.6,99.8,83.0,0.3,101.1,88.4,97.3,94.7,80.2,
COC(=O)c1cc(NC(=O)c2ccccc2)c(=O)oc1/C=C/Nc1ccc(Oc2ccccc2)cc1,80*,161*,210.5*[activator],215.1*[activator],205.0*[activator],114.4,-1.2,125.1*[activator],399.1*[activator],259.8*[activator],284.2*[activator],420.0*[activator],
Cc1cc(C)c(NC(=O)c2cnn(C)c2)c(C)c1,-3,10,2.0*,-6.8*,-385.8,4.6*,0.2,111.3,118.4,111.9,113.7,101.4,
Cc1cc(C(=O)OCC(=O)NC2CCCCC2)c(C)o1,26,23,99.8,98.7,101.4,101.5,x,x,x,x,x,x,
CCNc1ccc2noc3c2c1C(=O)c1ccccc1-3,7,14,45.6*,46.6*,42.7,55.0*,0.1,68.8*,62.9*,65.8*,68.8*,115.9,
Cc1cccc(C(=O)OCC(=O)Nc2ccc(N3CCCCC3)cc2)c1O,25,24,97.9,98.1,98.6,101.0,x,x,x,x,x,x,

# Compound activity from PubChem BioAssay.
